Experimental data taken from the supplement of paper PMC11732987, “Enantioselective OTUD7B fragment discovery through chemoproteomics screening and high-throughput optimisation” (Communications Chemistry, 2025).

Key:
Experiment in all cases: log2 ratio of Biotin-Ahx-Ub-VS probe labelling (fragment/DMSO); higher = less target engagement (more negative = stronger competition), active = hit call of the paper (q ≤ 0.05, log2 ratio ≤ -1)
Settings in all cases: compound concentration: 200 uM; treatment time: 3 h
[1] = target: USP34 (UniProt Q70CQ2)
Outline: (§1)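 Global-median-normalised Spectronaut label-free quantities were compared by unpaired t-test, and values are average log2 ratios of fragment over vehicle. Only proteins with ≥2 unique peptides were used. HEK293T lysate (495 µg per sample) was treated in triplicate with fragment at 200 µM or vehicle for 3 h and then with Biotin-Ahx-Ub-VS at 0.5 µM final for 1 h. Labelled DUBs were then NeutrAvidin-enriched, digested with LysC and trypsin, and run by diaPASEF LC-MS/MS.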

[2] = target: T1, USP36 (UniProt Q9P275)
T1 sequence (whole entry): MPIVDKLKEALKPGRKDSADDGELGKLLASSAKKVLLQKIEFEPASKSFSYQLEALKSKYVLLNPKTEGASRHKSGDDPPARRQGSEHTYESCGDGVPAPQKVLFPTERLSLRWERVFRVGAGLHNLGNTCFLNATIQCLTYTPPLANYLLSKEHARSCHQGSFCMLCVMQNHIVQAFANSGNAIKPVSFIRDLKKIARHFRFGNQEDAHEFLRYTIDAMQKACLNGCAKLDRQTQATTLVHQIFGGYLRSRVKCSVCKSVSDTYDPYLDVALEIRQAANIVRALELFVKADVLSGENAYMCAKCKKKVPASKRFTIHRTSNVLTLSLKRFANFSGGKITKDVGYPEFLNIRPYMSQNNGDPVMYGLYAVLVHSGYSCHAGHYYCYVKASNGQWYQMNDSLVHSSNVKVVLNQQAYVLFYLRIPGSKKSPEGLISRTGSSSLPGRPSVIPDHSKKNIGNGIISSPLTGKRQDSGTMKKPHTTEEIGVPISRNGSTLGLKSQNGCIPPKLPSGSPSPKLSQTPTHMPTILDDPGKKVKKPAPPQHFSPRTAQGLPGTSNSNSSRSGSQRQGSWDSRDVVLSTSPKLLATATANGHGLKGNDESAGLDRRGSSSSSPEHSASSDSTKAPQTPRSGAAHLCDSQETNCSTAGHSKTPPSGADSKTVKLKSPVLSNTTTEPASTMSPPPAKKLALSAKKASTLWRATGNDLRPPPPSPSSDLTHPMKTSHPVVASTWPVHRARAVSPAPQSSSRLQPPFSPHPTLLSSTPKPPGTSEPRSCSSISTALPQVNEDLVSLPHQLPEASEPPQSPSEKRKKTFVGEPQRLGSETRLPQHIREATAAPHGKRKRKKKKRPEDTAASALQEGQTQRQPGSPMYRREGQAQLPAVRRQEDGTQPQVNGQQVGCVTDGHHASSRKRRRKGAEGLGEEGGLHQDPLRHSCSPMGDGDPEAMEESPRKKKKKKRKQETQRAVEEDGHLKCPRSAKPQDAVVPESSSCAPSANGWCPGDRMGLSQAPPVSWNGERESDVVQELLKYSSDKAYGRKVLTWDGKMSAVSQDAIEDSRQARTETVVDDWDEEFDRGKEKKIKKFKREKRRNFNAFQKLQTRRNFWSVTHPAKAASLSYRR
Outline: as §1

[3] = target: T2, USP38 (UniProt Q8NB14)
T2 sequence (whole entry): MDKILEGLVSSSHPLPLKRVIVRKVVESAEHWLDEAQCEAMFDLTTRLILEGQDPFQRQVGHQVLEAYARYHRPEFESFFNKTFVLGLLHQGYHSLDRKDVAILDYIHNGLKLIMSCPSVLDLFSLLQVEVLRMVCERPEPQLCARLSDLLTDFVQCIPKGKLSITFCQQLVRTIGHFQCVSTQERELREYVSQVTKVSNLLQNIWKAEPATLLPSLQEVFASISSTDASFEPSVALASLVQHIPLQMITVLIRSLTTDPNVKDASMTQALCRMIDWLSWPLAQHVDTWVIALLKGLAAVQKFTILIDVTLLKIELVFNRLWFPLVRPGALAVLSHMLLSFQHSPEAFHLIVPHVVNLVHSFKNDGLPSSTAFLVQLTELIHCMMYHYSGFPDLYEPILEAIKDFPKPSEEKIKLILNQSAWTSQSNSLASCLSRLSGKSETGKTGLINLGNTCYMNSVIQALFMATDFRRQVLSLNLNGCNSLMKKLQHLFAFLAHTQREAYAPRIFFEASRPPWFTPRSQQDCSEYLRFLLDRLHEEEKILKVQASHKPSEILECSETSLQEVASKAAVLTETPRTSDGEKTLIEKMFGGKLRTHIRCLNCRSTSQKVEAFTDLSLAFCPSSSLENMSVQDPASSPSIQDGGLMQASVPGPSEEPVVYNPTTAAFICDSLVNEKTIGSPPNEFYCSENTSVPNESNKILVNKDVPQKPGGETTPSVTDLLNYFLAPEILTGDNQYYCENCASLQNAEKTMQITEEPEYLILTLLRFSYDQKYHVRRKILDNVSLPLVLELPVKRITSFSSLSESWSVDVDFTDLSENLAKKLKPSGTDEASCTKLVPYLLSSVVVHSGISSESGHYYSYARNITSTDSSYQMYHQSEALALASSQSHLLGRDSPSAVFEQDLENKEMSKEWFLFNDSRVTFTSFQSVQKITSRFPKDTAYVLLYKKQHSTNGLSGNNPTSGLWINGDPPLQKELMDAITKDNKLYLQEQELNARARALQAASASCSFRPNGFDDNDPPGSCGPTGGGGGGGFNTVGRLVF
Outline: as §1

[4] = target: T3, USP39 (UniProt Q53GS9)
T3 sequence (whole entry): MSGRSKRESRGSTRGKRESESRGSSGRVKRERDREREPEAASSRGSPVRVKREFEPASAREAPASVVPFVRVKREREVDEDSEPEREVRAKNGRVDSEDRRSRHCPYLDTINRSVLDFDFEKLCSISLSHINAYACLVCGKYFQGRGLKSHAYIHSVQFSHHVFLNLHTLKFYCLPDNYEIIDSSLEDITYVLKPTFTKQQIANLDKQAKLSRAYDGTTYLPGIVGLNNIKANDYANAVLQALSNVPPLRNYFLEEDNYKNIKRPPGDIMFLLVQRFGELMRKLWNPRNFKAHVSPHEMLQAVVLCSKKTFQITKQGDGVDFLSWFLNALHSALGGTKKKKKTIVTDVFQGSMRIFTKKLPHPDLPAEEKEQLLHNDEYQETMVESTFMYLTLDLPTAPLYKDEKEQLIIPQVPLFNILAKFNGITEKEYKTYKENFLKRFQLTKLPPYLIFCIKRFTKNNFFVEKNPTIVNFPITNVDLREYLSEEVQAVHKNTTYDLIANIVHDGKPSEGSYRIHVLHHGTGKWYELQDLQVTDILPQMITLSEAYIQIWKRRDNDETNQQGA
Outline: as §1

[5] = target: T4, USP4 (UniProt Q13107)
T4 sequence (whole entry): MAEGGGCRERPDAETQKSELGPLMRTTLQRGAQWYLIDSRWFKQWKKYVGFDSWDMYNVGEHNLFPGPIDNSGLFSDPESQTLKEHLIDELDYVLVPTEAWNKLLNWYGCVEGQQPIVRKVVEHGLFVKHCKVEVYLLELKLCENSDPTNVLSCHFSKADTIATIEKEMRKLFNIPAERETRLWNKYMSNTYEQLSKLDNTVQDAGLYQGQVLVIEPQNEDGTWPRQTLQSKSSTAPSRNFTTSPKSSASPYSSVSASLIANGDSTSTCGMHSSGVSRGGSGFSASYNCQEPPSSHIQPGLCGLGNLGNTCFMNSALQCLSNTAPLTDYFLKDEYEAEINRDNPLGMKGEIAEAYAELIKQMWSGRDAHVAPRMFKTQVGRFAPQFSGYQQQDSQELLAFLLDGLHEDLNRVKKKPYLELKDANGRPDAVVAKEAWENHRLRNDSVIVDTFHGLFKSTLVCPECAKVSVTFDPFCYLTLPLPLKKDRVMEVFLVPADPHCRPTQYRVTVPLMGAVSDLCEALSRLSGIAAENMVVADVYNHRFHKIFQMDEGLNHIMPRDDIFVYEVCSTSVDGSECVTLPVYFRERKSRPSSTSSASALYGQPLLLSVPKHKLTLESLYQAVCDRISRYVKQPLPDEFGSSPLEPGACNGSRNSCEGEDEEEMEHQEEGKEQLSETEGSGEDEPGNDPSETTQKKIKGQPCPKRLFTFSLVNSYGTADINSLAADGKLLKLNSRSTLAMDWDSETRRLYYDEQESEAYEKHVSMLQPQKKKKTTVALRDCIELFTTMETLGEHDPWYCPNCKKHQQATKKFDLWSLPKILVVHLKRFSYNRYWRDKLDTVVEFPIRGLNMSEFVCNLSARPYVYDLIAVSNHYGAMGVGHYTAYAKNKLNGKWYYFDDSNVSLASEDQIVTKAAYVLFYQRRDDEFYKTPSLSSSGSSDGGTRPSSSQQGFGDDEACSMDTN
Outline: as §1

Measured: log2 ratio of Biotin-Ahx-Ub-VS probe labelling

USP34, sequence (Q70CQ2 whole entry, the tested form may be a part): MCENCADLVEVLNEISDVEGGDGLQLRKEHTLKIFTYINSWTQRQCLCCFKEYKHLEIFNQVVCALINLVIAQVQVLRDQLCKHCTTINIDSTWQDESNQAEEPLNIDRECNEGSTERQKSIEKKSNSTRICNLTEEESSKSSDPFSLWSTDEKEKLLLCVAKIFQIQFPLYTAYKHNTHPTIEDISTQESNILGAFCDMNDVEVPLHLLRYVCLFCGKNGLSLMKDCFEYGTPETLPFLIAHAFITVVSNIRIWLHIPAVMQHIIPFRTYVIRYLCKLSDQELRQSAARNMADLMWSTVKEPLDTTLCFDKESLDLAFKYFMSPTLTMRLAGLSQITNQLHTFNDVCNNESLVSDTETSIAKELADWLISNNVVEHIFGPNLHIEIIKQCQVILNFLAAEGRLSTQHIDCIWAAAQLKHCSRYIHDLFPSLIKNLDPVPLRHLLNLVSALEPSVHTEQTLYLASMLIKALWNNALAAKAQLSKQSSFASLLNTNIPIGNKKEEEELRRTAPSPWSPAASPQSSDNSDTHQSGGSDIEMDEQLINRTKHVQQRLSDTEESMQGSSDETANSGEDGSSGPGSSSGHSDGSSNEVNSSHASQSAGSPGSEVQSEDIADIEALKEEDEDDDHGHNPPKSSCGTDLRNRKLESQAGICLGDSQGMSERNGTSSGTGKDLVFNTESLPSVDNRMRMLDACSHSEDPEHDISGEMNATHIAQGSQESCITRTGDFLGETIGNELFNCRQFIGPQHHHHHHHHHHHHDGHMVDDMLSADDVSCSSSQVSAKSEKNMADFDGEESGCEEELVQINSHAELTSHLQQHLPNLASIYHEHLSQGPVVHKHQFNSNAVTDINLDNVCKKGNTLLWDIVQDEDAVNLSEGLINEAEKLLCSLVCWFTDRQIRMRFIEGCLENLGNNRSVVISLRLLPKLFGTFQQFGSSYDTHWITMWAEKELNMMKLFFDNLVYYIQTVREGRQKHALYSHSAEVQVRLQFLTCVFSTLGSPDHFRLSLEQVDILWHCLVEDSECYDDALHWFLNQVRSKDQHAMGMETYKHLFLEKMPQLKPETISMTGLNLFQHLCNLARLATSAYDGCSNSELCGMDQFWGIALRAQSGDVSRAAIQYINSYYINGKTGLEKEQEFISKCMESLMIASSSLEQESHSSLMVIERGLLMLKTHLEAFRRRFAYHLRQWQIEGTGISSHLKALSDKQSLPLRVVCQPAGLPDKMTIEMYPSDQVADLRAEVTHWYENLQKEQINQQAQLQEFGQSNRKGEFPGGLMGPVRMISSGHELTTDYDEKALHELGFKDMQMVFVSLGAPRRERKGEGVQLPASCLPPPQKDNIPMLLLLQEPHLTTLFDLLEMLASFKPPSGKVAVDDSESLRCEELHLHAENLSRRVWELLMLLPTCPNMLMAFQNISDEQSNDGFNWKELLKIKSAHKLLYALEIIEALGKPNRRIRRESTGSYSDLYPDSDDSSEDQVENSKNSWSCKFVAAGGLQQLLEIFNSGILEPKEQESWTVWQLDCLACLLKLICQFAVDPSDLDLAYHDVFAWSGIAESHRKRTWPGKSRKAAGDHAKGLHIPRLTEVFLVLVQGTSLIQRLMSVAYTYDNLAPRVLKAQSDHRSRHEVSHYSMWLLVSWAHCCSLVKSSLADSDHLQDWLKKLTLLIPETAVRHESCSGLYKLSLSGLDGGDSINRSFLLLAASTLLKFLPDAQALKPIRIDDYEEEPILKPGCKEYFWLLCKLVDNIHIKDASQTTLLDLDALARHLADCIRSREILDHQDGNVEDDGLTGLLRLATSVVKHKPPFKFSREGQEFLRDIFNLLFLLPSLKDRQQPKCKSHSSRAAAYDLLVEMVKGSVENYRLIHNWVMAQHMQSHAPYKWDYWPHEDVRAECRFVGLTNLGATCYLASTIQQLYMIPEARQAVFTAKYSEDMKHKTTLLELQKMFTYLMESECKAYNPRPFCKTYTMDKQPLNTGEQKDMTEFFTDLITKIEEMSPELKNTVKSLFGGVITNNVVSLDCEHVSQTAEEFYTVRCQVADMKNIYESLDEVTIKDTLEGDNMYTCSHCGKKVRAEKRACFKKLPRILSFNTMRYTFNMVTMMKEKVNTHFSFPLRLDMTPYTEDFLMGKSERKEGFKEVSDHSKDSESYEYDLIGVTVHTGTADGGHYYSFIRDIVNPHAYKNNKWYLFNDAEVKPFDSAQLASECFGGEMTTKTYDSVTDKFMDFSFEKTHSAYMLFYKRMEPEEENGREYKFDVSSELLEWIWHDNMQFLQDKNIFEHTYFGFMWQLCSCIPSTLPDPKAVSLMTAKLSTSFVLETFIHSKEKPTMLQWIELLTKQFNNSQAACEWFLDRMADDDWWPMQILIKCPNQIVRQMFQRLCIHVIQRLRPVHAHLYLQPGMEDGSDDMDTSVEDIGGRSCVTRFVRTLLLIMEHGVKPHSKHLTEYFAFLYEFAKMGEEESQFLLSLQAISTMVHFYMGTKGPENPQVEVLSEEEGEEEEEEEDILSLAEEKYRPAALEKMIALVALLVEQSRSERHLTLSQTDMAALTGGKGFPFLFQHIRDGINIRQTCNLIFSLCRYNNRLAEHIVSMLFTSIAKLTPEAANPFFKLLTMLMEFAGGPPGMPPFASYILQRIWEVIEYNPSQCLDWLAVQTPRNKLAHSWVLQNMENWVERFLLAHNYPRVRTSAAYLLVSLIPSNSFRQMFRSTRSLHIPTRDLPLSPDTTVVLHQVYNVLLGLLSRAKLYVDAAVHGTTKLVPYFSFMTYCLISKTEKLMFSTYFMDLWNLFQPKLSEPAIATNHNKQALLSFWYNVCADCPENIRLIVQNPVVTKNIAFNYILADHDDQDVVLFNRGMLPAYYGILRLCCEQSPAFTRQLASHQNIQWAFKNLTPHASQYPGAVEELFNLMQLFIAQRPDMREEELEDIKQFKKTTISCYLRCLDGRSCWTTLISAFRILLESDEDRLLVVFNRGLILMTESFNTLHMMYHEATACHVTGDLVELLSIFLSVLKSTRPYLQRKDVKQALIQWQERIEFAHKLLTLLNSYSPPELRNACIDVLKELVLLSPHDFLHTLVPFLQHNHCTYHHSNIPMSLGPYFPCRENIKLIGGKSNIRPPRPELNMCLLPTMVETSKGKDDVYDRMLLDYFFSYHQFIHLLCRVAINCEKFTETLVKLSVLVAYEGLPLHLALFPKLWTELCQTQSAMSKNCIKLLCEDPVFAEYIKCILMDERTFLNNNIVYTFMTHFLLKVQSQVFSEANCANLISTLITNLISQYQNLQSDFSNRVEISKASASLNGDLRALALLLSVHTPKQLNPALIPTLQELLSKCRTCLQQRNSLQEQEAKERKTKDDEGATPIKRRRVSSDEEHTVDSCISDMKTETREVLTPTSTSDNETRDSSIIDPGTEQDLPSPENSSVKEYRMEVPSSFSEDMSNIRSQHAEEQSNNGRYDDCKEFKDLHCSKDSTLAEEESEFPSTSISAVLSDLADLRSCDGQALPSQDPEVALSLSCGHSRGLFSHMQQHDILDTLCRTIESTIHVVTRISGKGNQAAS

CN1c2ccccc2C(NC(=O)CCl)CS1(=O)=O (stereo not given)
inactive: [1] -0.111 | [2] -0.287 | [3] -0.071 | [4] 0.00949 | [5] 0.0683
